High-throughput results: PubChem, National Center for Advancing Translational Sciences (NCATS)
In the library only some 19% were active in any assay of this set; here they are far more common.
uPA surface inh: cell surface uPA generation inhibition | cell surface uPA generation assay, qHTS | Potency, µM (titrated, usually from 38.3 µM), actives largely listed as inhibitors | 0.31% of 330,000 active; active = well fitted inhibition curve with a large enough effect; inconclusive = small, poorly fitted or top-dose-only effect; inactive = no such curve, though single readings can be large or run the other way; tested in mouse RAW 264.7 cells; note: nearly all actives have a fitted effect of over 55% in size
TDP1 cell CPT: DT40-hTDP1 cell growth loss with CPT; chicken DT40 Tdp1-/-;hTDP1 cells + 20 nM CPT, ATP luminescence, 48 h; Potency, µM (doses to about 46.2 µM), usual class: inhibitors; 12% of 420,000 active; AID 686979; note: nearly all actives have a fitted effect of over 55% in size
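Cell growth measured by CellTiter-Glo luminescence after a minimum 48 h, 37 C compound exposure with 20 nM CPT in Tdp1-knockout DT40 cells stably expressing hTDP1, seeded 400/well; qHTS titration format.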
IL-1B inflam inh: blocks inflammasome-driven IL-1 beta release | THP-1 LPS/ATP IL-1B secretion, AlphaLISA, 16 h; stronger effect = lower value | activity change, % at 57.5 µM | 4.7% of 360,000 active; in the data active = activity change below about -50%; inconclusive = mostly about -30% to -49%
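Secreted IL-1B measured by AlphaLISA bead assay after 16 h compound exposure of THP-1 cells; compounds (final up to 57.5 uM) added 1 h before LPS (250 ng/mL) and ATP (1.25 mM) stimulation; lower signal means less secretion.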
HT1080-NT tox: kills 2HG-producing HT-1080-NT fibrosarcoma cells. HT-1080-NT fibrosarcoma viability, CellTiter-Glo ATP luminescence, 48 h. Potency, µM (titrated, usually from 46.1 µM), most hits filed as cytotoxic. 1.6% of 360,000 active. AID 686970;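 note: NT is the 2HG producing partner of a matched IDH1 knockdown line; nearly all actives have a fitted effect of over 55% in size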
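Compounds were tested in concentration-response format on HT-1080-NT cells for 48 hours at 37 degrees C. Cell viability came from CellTiter-Glo luminescence; curves were classified by r2, response magnitude and activity.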
TDP1 cell noCPT: qHTS for Inhibitors of human tyrosyl-DNA phosphodiesterase 1 (TDP1): qHTS in cells in absence of CPT. AID 686978, 2013. DT40 Tdp1-/- hTDP1 cells, no CPT, ATP luminescence, 48 h. 15% of 420,000 active. Potency, µM (series often up to 46.2 µM), actives largely listed as inhibitors; note: nearly all actives have a fitted effect of over 55% in size
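A cellular qHTS used chicken DT40 cells lacking endogenous Tdp1 but carrying stably transfected human TDP1. Compounds were applied without camptothecin, and cell growth kinetics were judged by ATP-dependent luminescence after ≥48 hr.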
HT1080 IDH1KD tx: toxicity to HT-1080 IDH1 knockdown cells (counter line); HT-1080 IDH1 knockdown viability, ATP luminescence, 48 h; 2% of 360,000 active; Potency, µM (doses to about 46.1 µM), most hits filed as cytotoxic
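Viability of IDH1-knockdown HT-1080 fibrosarcoma cells was assessed by CellTiter-Glo after 48 h at 37 °C with titrated compound; concentration-effect curves were classified by fit quality and response size.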
Each line names hits and unclear results; the compound was inactive in the other large screens; ! = not confirmed by another sample. Unless noted, calls come from the whole dose curve; as a rule, active = well fitted curve in the direction sought with a large enough effect; inconclusive = small, poorly fitted or top-dose-only effect, or another doubt; inactive = no such curve, though single readings can be large; an effect the other way counts as inactive or inconclusive.

COc1ccc(OCc2cc(C(=O)N3CCC(OC)CC3)no2)c2ccccc12	TDP1 cell CPT 23µM, TDP1 cell noCPT 15µM
OC(c1ccccc1)c1nc(-c2ccccc2)cs1 (stereo not drawn)	none (no result: uPA surface inh)
O=C(NCCCN1CCOCC1)C(=O)N/N=C/c1c(Cl)cccc1Cl	none
CC(C)c1ccc(NC(=O)C2(C)Cc3c(-c4ccccc4)ccnc3O2)cc1 (stereo not drawn)	TDP1 cell CPT 18µM, HT1080-NT tox inconclusive, TDP1 cell noCPT inconclusive (no result: uPA surface inh)
Cn1c(=S)c2[nH]c(SCC3CCCO3)nc2n(C)c1=O (stereo not drawn)	TDP1 cell CPT 1.3µM, IL-1B inflam inh -88, TDP1 cell noCPT 1.2µM
COC(=O)c1ccc2nc(-c3ccc(Cl)cc3)c(Cc3cccc(Cl)c3)n2c1	TDP1 cell CPT inconclusive, TDP1 cell noCPT 18µM (no result: uPA surface inh)
COc1ccc(C(=O)N2CCC(C(=O)Nc3ccc(Cl)cc3)CC2)cc1	TDP1 cell CPT 5.8µM, TDP1 cell noCPT inconclusive (no result: uPA surface inh, IL-1B inflam inh, HT1080-NT tox, HT1080 IDH1KD tx)
Oc1ccccc1Nc1nc(-c2ccccc2O)nc2ccccc12	none
CN(Cc1ccc(OC(F)F)cc1)C(=O)/C=C/c1ccc(S(=O)(=O)N2CCOCC2)cc1	TDP1 cell CPT 18µM, IL-1B inflam inh -66, TDP1 cell noCPT inconclusive
CC(NC(=O)OCc1ccccc1)C(=O)NCC(=O)NC(Cc1ccc(OC(C)(C)C)cc1)C(=O)OC(C)(C)C (stereo not drawn)	TDP1 cell CPT 20.6µM, TDP1 cell noCPT 11.6µM
COC(=O)c1cccc(NC(=S)Nc2ccccc2Cl)c1	none
O=c1c(-c2cccs2)nc2cnc(Oc3cccc(Cl)c3)nc2n1C1CC1	none (no result: uPA surface inh, IL-1B inflam inh, HT1080-NT tox, HT1080 IDH1KD tx)
Cc1ccc(Nc2nc(Nc3ccc(C)cc3)nc(SC3=NCCS3)n2)cc1	TDP1 cell CPT inconclusive, HT1080-NT tox 10µM, TDP1 cell noCPT 18µM, HT1080 IDH1KD tx inconclusive
Cc1cc([N+](=O)[O-])ccc1NC(=O)c1cccc(NC(=O)C(C)C)c1	TDP1 cell CPT inconclusive, TDP1 cell noCPT 23µM
CCCCn1c(N)c(N(CCOC)C(=O)COC(=O)COc2cccc(C(C)=O)c2)c(=O)[nH]c1=O	none
COc1cccc(-c2cn(C[C@H]3CC[C@@H]([C@@H]4CC[C@H](Cn5cc(-c6cccc(OC)c6)nn5)O4)O3)nn2)c1	TDP1 cell CPT inconclusive, TDP1 cell noCPT 16µM
COc1ccc(S(=O)(=O)NCCc2c(C)nn(C)c2Oc2ccccc2)cc1	TDP1 cell CPT inconclusive, TDP1 cell noCPT 23.1µM
CCCC(C)(C)C(=O)N1CCC1(C)C(=O)NS(=O)(=O)c1ccc(Br)cc1 (stereo not drawn)	none (no result: uPA surface inh)
Cn1c(=O)c(=O)n(C)c2cc(S(=O)(=O)CCC(=O)Nc3ccccc3C(F)(F)F)ccc21	none (no result: uPA surface inh)
COc1ccc(OC)c(NC(=O)c2ccc3c(Cl)c4c(nc3c2)CCCC4)c1	none (no result: uPA surface inh, IL-1B inflam inh, HT1080-NT tox, HT1080 IDH1KD tx)
CNc1ncncc1-c1ccccc1CN(C)C	none (no result: uPA surface inh, IL-1B inflam inh, HT1080-NT tox, HT1080 IDH1KD tx)
c1ccc(-c2nc(N3CCCCCC3)c3ccccc3n2)nc1	TDP1 cell CPT 2.1µM, IL-1B inflam inh -84, TDP1 cell noCPT 2.3µM, HT1080 IDH1KD tx inconclusive
Cc1ccccc1NC1=C(C(=O)c2ccccc2)N(C)S(=O)(=O)c2ccccc21	TDP1 cell noCPT inconclusive
COc1ccc(C(C(=O)NCc2ccccc2)N(Cc2ccco2)C(=O)c2snc(C(N)=O)c2N)cc1OC (stereo not drawn)	TDP1 cell CPT inconclusive, TDP1 cell noCPT inconclusive
Cn1nc(C(=O)N2CCN(c3ccccc3F)CC2)c2c1-c1ccccc1S(=O)(=O)C2	TDP1 cell CPT 14.6µM!, TDP1 cell noCPT inconclusive
O=C(c1cc(COc2ccc(F)c(F)c2)on1)N1CCN(C/C=C/c2ccccc2)CC1	TDP1 cell CPT inconclusive, HT1080-NT tox inconclusive, TDP1 cell noCPT 26µM, HT1080 IDH1KD tx inconclusive
